# According to PubChem BioAssay (NCATS):
# Inconclusive results are not listed. Entries that show only a call come without a potency. Values without a mark were called inactive. Calls of active or inactive are those of the source. Calls come from the whole dose curve; as a rule, active = well fitted inhibition curve with a large enough effect; inconclusive = small, poorly fitted or top-dose-only effect; inactive = flat fitted curve, though single readings scatter.
# Tested on: not listed separately
# Assay: qHTS profiling for inhibitors of Plasmodium falciparum proliferation (AID 504749); note: nearly all actives have a fitted effect of over 60% in size
# Settings: P. falciparum in erythrocytes, SYBR Green DNA, 72 h; at 28.7 µM (top of the series); parasite line B
# Summary of the method: (§1)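 P. falciparum-infected erythrocytes (0.3% parasitemia, 2.5% hematocrit final) were exposed to compounds for 72 h at 37 C in 5% CO2, then lysed with SYBR Green buffer overnight at room temperature; parasite DNA fluorescence was normalized to artemisinin and DMSO controls.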
row,Compound,"activity, negative = inhibition"
1,O=C1Nc2ccc(Cl)cc2C(c2ccccc2Cl)=NC1O (stereo not given),-14%
2,CCOP(=S)(OCC)Oc1ccc2c(C)c(Cl)c(=O)oc2c1,-25.9%
3,CCC(C)(C)c1ccc(O)cc1,14.5%
4,C[C@]12CCC(=O)C=C1CC[C@@H]1[C@@H]2CC[C@]2(C)C(=O)CC[C@@H]12,3.53%
5,CN1C(=O)CCS(=O)(=O)C1c1ccc(Cl)cc1 (stereo not given),-22.5%
6,CC(C)NC(C)C,12.2%
7,CCC1(c2ccccc2)C(=O)N(COC)C(=O)N(COC)C1=O,7.29%
8,Nc1ccccc1C(=O)O,4.96%
9,O=P1(N(CCCl)CCCl)NCCCO1 (stereo not given),6.9%
10,O=C(Nc1ccc(Br)cc1)c1cc(Br)cc(Br)c1O,4.1%
11,O=C(O)CCCc1ccc(N(CCCl)CCCl)cc1,1.97%
12,Clc1ccc2c(c1)C(c1ccccc1)=NCc1nncn1-2,10.3%
13,CN1C(=O)COc2c(C(=O)NC3CN4CCC3CC4)cc(Cl)cc21 (stereo not given),7.46%
14,COP(=S)(OC)Oc1ccc(S(=O)(=O)N(C)C)cc1,1.31%
15,CC(C)c1cccc(C(C)C)c1O,4.13%
16,Nc1nc(N)nc(NC2CC2)n1,1.17%

# Tested on: 3D7
# Assay: as above
# Settings: P. falciparum in erythrocytes, SYBR Green DNA, 72 h; series mostly up to 28.7 µM
# Summary of the method: as §1
Compound,Potency,"activity, negative = inhibition"
O=C1Nc2ccc(Cl)cc2C(c2ccccc2Cl)=NC1O (stereo not given),inactive,–
CCC(C)(C)c1ccc(O)cc1,inactive,–
CNC(C)(C)Cc1ccccc1,inactive,–
CCCCC/C=C\C/C=C\C/C=C\C/C=C\CCCC(=O)NCC(=O)O,–,-0.415% [at 2.67 µM]
C[C@]12CCC(=O)C=C1CC[C@@H]1[C@@H]2CC[C@]2(C)C(=O)CC[C@@H]12,inactive,–
CN1C(=O)CCS(=O)(=O)C1c1ccc(Cl)cc1 (stereo not given),inactive,–
CC(C)NC(C)C,inactive,–
CCC1(c2ccccc2)C(=O)N(COC)C(=O)N(COC)C1=O,inactive,–
Nc1ccccc1C(=O)O,inactive,–
C[C@](O)(CS(=O)(=O)c1ccc(F)cc1)C(=O)Nc1ccc(C#N)c(C(F)(F)F)c1,inactive,–
O=P1(N(CCCl)CCCl)NCCCO1 (stereo not given),inactive,–
O=C(Nc1ccc(Br)cc1)c1cc(Br)cc(Br)c1O,inactive,–
O=C(O)CCCc1ccc(N(CCCl)CCCl)cc1,inactive,–
O=c1oc2ccccc2c(O)c1Cc1c(O)c2ccccc2oc1=O,inactive,–
Clc1ccc2c(c1)C(c1ccccc1)=NCc1nncn1-2,inactive,–
CN1C(=O)COc2c(C(=O)NC3CN4CCC3CC4)cc(Cl)cc21 (stereo not given),inactive,–
COP(=S)(OC)Oc1ccc(S(=O)(=O)N(C)C)cc1,inactive,–
CC(C)c1cccc(C(C)C)c1O,inactive,–
Nc1nc(N)nc(NC2CC2)n1,inactive,–
